From the OligoGym collection
Note: reference of the scale not given here.

These sequences were tested against ANAPC5 (assay: pooled miR-30 sensor sort-seq; sequence = guide strand). Settings: shRNA.
TTGAACTGAAAACATCTTGGAC gave a sensor-assay potency score (higher = more potent) of -0.413.
Sequence TTTGATTCTGATCTGCACTGAA has a sensor-assay potency score (higher = more potent) of 0.516.
With TTGTTTTGTGAACCTCTGGTTC the sensor-assay potency score (higher = more potent) was -0.673.
Sequence TTTTTGATCACATAACATCCAT has a sensor-assay potency score (higher = more potent) of 0.00973.

Each sequence was assayed against ANGPTL1 in the same assay as above. Settings: shRNA.
ATAACTTGTAATTATCTTGATT showed a sensor-assay potency score (higher = more potent) of -0.722.
Work on TATAGAGTTGAGTAACACGAGA yielded a sensor-assay potency score (higher = more potent) of -1.16.
With TTTAATGGTACTTGCATCTTGC the sensor-assay potency score (higher = more potent) was 0.613.
TAGACTTTTTTATCACTCCAGT showed a sensor-assay potency score (higher = more potent) of -0.73.
Sequence TAAATTGTTAAGTATCTTGAAC has a sensor-assay potency score (higher = more potent) of -0.687.
TCCATCTACATCCACCACCAGT showed a sensor-assay potency score (higher = more potent) of -1.83.
Work on TTGATTGCTAAGCATATAGATA yielded a sensor-assay potency score (higher = more potent) of -1.25.
In the case of TTTTGCTTGCTGACAGTCTTTG, the sensor-assay potency score (higher = more potent) is reported as -0.992.
TTAAATCTCTGGGATAACCTGG was tested, and the sensor-assay potency score (higher = more potent) was -0.522.
TTGCAGAACATCTATCTCCCGC gave a sensor-assay potency score (higher = more potent) of 0.289.
For TAATTTTGAATTGTCCACCTCT, the sensor-assay potency score (higher = more potent) was 0.889.

These sequences were tested against ANGPTL3 in the same assay as above. Settings: shRNA.
TAATGTTTGTTGTCTTTCCAGT gave a sensor-assay potency score (higher = more potent) of -0.418.
With TTGAATACTAGTCCTTCTGAGC the sensor-assay potency score (higher = more potent) was -0.706.
TTTGTGATCCATCTATTCGATG was tested, and the sensor-assay potency score (higher = more potent) was -1.29.
With TTTATATGTAGTTCTTCTCAGT the sensor-assay potency score (higher = more potent) was -0.38.
Work on TATAACATCACAGTAGACATGA yielded a sensor-assay potency score (higher = more potent) of 0.929.
With TTCTTTTATTTGACTATGCTGT the sensor-assay potency score (higher = more potent) was -0.537.
With TTGACTTGTAGTTTATATGTAG the sensor-assay potency score (higher = more potent) was 0.386.
Sequence TCGTCTAACATAGCAAATCTTG has a sensor-assay potency score (higher = more potent) of -1.34.
TTATAGAGTATAACCTTCCATT gave a sensor-assay potency score (higher = more potent) of -0.924.
Work on TTAATGTCCATGGACTACCTGA yielded a sensor-assay potency score (higher = more potent) of -0.665.
TTACATCGTCTAACATAGCAAA showed a sensor-assay potency score (higher = more potent) of -1.16.
TAGAATTTTTTCTTCTAGGAGG was tested, and the sensor-assay potency score (higher = more potent) was -0.766.

The sequences below were run against ANG in the same assay as above. Settings: shRNA.
In the case of TTGTTGCCATGAATAAATGTGT, the sensor-assay potency score (higher = more potent) is reported as -0.656.
Sequence TTGATGCTGCGCTTGTTGCCAT has a sensor-assay potency score (higher = more potent) of -0.23.
Work on TGTACCTGGAGTTATCCTGAGC yielded a sensor-assay potency score (higher = more potent) of -1.14.
With TTCACAGTATCTGTCATCCCGG the sensor-assay potency score (higher = more potent) was -0.736.
In the case of TGCTTTCACAGTATCTGTCATC, the sensor-assay potency score (higher = more potent) is reported as -1.22.
For TGGTTTGGCATCATAGTGCTGG, the sensor-assay potency score (higher = more potent) was -0.375.
For AAGACTTGCTTATTCTTAGGTT, the sensor-assay potency score (higher = more potent) was 0.22.
For TTGTTTTCACAGATGGCCTTGA, the sensor-assay potency score (higher = more potent) was 0.228.
Sequence TCACAAGCAACAACAACGTTTC has a sensor-assay potency score (higher = more potent) of -0.587.
With TTCACAAGCAACAACAACGTTT the sensor-assay potency score (higher = more potent) was -0.418.
Sequence TCTGTGAGGGTTTCCATTCTTG has a sensor-assay potency score (higher = more potent) of -0.487.
For TTCTTAGGTTTTCTCTGTGAGG, the sensor-assay potency score (higher = more potent) was -0.88.
For TTTCACAGTATCTGTCATCCCG, the sensor-assay potency score (higher = more potent) was 0.634.
